Measurements published in PubChem BioAssay (NCI).
About 83,000 compounds went through this panel and 20% of them were active in at least one assay; those are over-represented in the sample as a whole.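 Step 1: grow cells in 96-well plates. Step 2: add test compound at a single concentration. Step 3: incubate 48 h. Step 4: record percent growth.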 Active and inactive are the calls of the source. Rule for the calls: active = growth percent below 10; inactive = the rest.

Experiments:
Assay in all cases: NCI-60 one-dose screen, 48 h (100 = growth as untreated, 0 = no growth, -100 = all killed)
[1] = system: NCI-H23 lung
[2] = system: NCI-H226 lung
[3] = system: NCI-H322M lung
[4] = system: HOP-62 NSCLC
[5] = system: NCI-H460 lung
[6] = system: HOP-92 NSCLC
[7] = system: NCI-H522 lung
[8] = system: A549/ATCC NSCLC
[9] = system: 786-0 renal
[10] = system: COLO 205 colon
[11] = system: DU-145 prostate
[12] = system: MALME-3M melanoma
[13] = system: MDA-MB-231 breast
[14] = system: RXF 393 renal
[15] = system: SF-268 CNS
[16] = system: SF-295 CNS
[17] = system: SF-539 CNS
[18] = system: UACC-257 melanoma
[19] = system: M14 melanoma
[20] = system: K-562 leukemia; settings: 10 µM unless noted

Measured: growth

CC/C(=C(\c1ccc(O)cc1)c1ccc(OCCN(C)C(=O)COCCNC(=O)Cc2ccc3c(c2)CN([C@@H]2CCC(=O)NC2=O)C3=O)cc1)c1ccccc1
active: [2]; 10 µM 6.46% | [6]; 1 µM 8.46% | [6]; 10 µM -0.223% | [12]; 10 µM -13.3% | [13]; 1 µM -5.08% | [13]; 10 µM -26.3%
inactive: [1]; 1 µM 102% | [1]; 10 µM 86.6% | [2]; 1 µM 77.4% | [3]; 1 µM 77.5% | [3]; 10 µM 37.9% | [4]; 1 µM 72% | [4]; 10 µM 16.2% | [5]; 1 µM 124% | [5]; 10 µM 106% | [7]; 1 µM 92.2% | [7]; 10 µM 95.3% | [8]; 1 µM 95.7% | [8]; 10 µM 75.2% | [9]; 1 µM 94% | [9]; 10 µM 90.6% | [10]; 1 µM 72.2% | [10]; 10 µM 33.8% | [11]; 1 µM 103% | [11]; 10 µM 104% | [12]; 1 µM 24.7% | [14]; 1 µM 100% | [14]; 10 µM 99.4% | [15]; 1 µM 77% | [15]; 10 µM 51.8% | [16]; 1 µM 103% | [16]; 10 µM 81.9% | [17]; 1 µM 78.3% | [17]; 10 µM 55.1% | [18]; 1 µM 96.4% | [18]; 10 µM 95.4% | [19]; 1 µM 82.1% | [19]; 10 µM 68.9%

Cc1cn(-c2cc(NC(=O)c3ccc(C)c(-n4cc(-c5cnc6cccnn56)nn4)c3)cc(C(F)(F)F)c2)cn1
active: [20] 4.65% | [12]; 10 µM unless noted -12.3%
inactive: [1]; 10 µM unless noted 56.9% | [2]; 10 µM unless noted 68.8% | [3]; 10 µM unless noted 106% | [4]; 10 µM unless noted 80.5% | [5]; 10 µM unless noted 102% | [6]; 10 µM unless noted 53.9% | [7]; 10 µM unless noted 81.4% | [8]; 10 µM unless noted 94.3% | [9]; 10 µM unless noted 95.4% | [10]; 10 µM unless noted 31% | [11]; 10 µM unless noted 105% | [13]; 10 µM unless noted 24.7% | [14]; 10 µM unless noted 98.1% | [15]; 10 µM unless noted 112% | [16]; 10 µM unless noted 93.8% | [17]; 10 µM unless noted 77.7% | [18]; 10 µM unless noted 22.4% | [19]; 10 µM unless noted 21.5%

Fc1cccc(CNc2nc(SCCN3CCOCC3)nc3c2cnn3CC(Cl)c2ccc(Br)cc2)c1 (stereo not drawn)
active: [5]; 10 µM unless noted 7.02% | [10]; 10 µM unless noted -9.76% | [20] -4.59% | [12]; 10 µM unless noted -19.6% | [13]; 10 µM unless noted 6.57% | [16]; 10 µM unless noted -10.5%
inactive: [1]; 10 µM unless noted 46.2% | [2]; 10 µM unless noted 27.5% | [3]; 10 µM unless noted 81.7% | [4]; 10 µM unless noted 44.9% | [6]; 10 µM unless noted 20.3% | [7]; 10 µM unless noted 36.8% | [8]; 10 µM unless noted 19.9% | [9]; 10 µM unless noted 20.9% | [11]; 10 µM unless noted 49.9% | [14]; 10 µM unless noted 29.5% | [15]; 10 µM unless noted 35% | [17]; 10 µM unless noted 10.8% | [18]; 10 µM unless noted 20.1% | [19]; 10 µM unless noted 28%

N/C(=N\c1nc2ccccc2s1)NC(=O)Nc1ccccc1[N+](=O)[O-]
active: [6]; 10 µM unless noted -5.71% | [7]; 10 µM unless noted -50.1% | [10]; 10 µM unless noted -72% | [11]; 10 µM unless noted 1.45% | [13]; 10 µM unless noted -1.5% | [16]; 10 µM unless noted 1.71% | [17]; 10 µM unless noted -41.1%
inactive: [1]; 10 µM unless noted 14.3% | [2]; 10 µM unless noted 29.1% | [3]; 10 µM unless noted 39.9% | [4]; 10 µM unless noted 30.1% | [5]; 10 µM unless noted 11.1% | [8]; 10 µM unless noted 16.8% | [9]; 10 µM unless noted 11% | [20] 10.6% | [12]; 10 µM unless noted 44.6% | [14]; 10 µM unless noted 36.4% | [15]; 10 µM unless noted 23% | [18]; 10 µM unless noted 60.1% | [19]; 10 µM unless noted 16.3%

Nc1cc(-c2c[nH]c3ccc(Br)cc23)nc2cc(-c3c[nH]c4ccccc34)nn12
active: [1]; 10 µM unless noted -68.9% | [2]; 10 µM unless noted 3.69% | [3]; 10 µM unless noted -18.8% | [4]; 10 µM unless noted -61.9% | [5]; 10 µM unless noted -53.1% | [6]; 10 µM unless noted -50.8% | [7]; 10 µM unless noted -77% | [8]; 10 µM unless noted -47.2% | [9]; 10 µM unless noted -68.2% | [10]; 10 µM unless noted -87% | [11]; 10 µM unless noted -47.5% | [20] 6.16% | [12]; 10 µM unless noted -88.1% | [13]; 10 µM unless noted -83.3% | [14]; 10 µM unless noted -76.7% | [15]; 10 µM unless noted -44.5% | [16]; 10 µM unless noted -87.6% | [17]; 10 µM unless noted -93.5% | [18]; 10 µM unless noted -86.9% | [19]; 10 µM unless noted -69.4%

O=C(NC(=S)N1CCN(c2ncnc3c2cnn3-c2ccccc2)CC1)c1ccc(F)cc1
inactive: [1]; 10 µM unless noted 77.5% | [2]; 10 µM unless noted 84.9% | [3]; 10 µM unless noted 75.8% | [4]; 10 µM unless noted 70.6% | [5]; 10 µM unless noted 43.8% | [6]; 10 µM unless noted 67.9% | [7]; 10 µM unless noted 57.6% | [8]; 10 µM unless noted 76.2% | [9]; 10 µM unless noted 98.6% | [10]; 10 µM unless noted 90.4% | [11]; 10 µM unless noted 86.4% | [20] 51.3% | [12]; 10 µM unless noted 78.1% | [13]; 10 µM unless noted 84.2% | [14]; 10 µM unless noted 77% | [15]; 10 µM unless noted 80.2% | [16]; 10 µM unless noted 69.3% | [17]; 10 µM unless noted 73.8% | [18]; 10 µM unless noted 89% | [19]; 10 µM unless noted 86.8%
